MITF act = activators of MITF-driven TRPM1 promoter reporter, primary screen, cell-based, SK-MEL-5, luciferase, single point. SK-MEL-5 TRPM1-promoter luciferase, 24 h; % of positive control, neutral wells = 0. activation, % at 12.5 µM. hit rate 0.75% among 300,000;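 active means mean activation of at least 80% with every replicate also reaching 80%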;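 further: 0% = neutral control wells and 100% = parthenolide positive control wells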
MLL AF4-AF9 inh = inhibitors of AF4 peptide binding to AF9, primary screen, biochemical, AlphaScreen, biotin-AF4 peptide, FLAG-AF9, single point | Protein AF-9 (Homo sapiens), P42568 | inhibition, % at 10 µM | hit rate 0.47% among 350,000 | AID 651704, 2012;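 active means every replicate reaching a set inhibition limit, whatever the replicate mean, cut at about 25% in these data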;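 further: 0% = plate neutral control median and 100% = total signal loss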
Target sequence (P42568 whole entry, looked up): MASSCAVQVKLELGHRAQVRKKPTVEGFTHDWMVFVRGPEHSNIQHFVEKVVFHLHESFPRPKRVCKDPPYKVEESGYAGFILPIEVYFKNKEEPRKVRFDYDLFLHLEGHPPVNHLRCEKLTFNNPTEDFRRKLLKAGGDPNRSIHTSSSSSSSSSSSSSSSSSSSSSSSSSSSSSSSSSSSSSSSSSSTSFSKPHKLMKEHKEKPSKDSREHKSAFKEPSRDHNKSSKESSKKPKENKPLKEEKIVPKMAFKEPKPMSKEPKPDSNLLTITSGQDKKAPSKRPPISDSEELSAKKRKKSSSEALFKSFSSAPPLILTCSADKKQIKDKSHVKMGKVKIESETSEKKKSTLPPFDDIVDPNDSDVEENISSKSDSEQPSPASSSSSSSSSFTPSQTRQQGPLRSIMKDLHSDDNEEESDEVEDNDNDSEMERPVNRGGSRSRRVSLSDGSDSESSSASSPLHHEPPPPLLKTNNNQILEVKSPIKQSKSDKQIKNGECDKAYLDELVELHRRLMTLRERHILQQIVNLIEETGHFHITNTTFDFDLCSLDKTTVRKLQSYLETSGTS
Wnt bcat act = Wnt/beta-catenin pathway activators, primary screen, cell-based, plate reader, single point. Wnt/beta-catenin reporter cell assay, activator. activation, % at 9.35 µM. hit rate 1.2% among 300,000; in the data active means activation above about 30%, passing the limit was not always enough;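 further: 0% = neutral control wells and 100% = positive control wells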
FGF22 binding = binders of human FGF22 protein, primary screen, FGF22 synaptogenesis inhibitor project, biophysical, thermal shift, single point | Fibroblast growth factor 22 (Homo sapiens), Q9HCT0 | recombinant FGF22 thermal shift, SYPRO orange fluorescence; percent of sucrose octasulfate shift, DMSO zero | activity (Tm shift, normalised), % at 9.99 µM | hit rate 1.5% among 340,000;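 active means mean Tm shift, scaled 0 neutral to 100 positive control, at about 1.3% or above, every replicate too, limit read from the data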
SMARCA2 activ = SMARCA2 (BRM) function activators, primary screen, cell-based, luminescence, high throughput | AID 652017, 2013 | MG213 cells, MMTV-luciferase reporter, dexamethasone, overnight | activation, % at 9.1 µM | hit rate 1% among 370,000; in the data active means activation above about 7.8%;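 further: 0% = vehicle wells and 100% = reference activator wells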
esBAF inh = Bmi1 luciferase reporter increase in mESCs, primary screen, esBAF inhibitor project, mouse ES cells, Bmi1 luciferase knock-in, single point | hit rate 2% among 350,000 | AID 602393, 2012 | 24 h; 100% = twice the neutral-well signal | reporter increase, % at 12.5 µM; in the data active means activation above about 40%;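 further: 0% = median of the plate's neutral control wells and 100% = double that signal; a rise in the Bmi1 reporter signal indicates esBAF inhibition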
An asterisk follows results filed as active; ? = inconclusive; nt = not tested or not shown. Hits are enriched below; roughly 4.3% of the tested compounds scored in any of these assays.

SMILES | MITF act | MLL AF4-AF9 inh | Wnt bcat act | FGF22 binding | SMARCA2 activ | esBAF inh
COc1cc2nc(N(CCCN(C)C)C(=O)c3ccc(S(=O)(=O)N4CCc5ccccc5C4)cc3)sc2cc1OC | -9 | 2 | 0 | 0 | -1 | 2
CCOC(=O)N1CCC2(CC1)C(C#N)=C(N)Oc1n[nH]c(CSc3ccc(C)cc3)c12 | nt | nt | 70* | nt | 1 | -3
COc1ccc(CN(C)C[C@@H]2Oc3ccc(NC(=O)Cc4ccccc4)cc3C(=O)N([C@H](C)CO)C[C@@H]2C)cc1 | nt | -2 | nt | nt | nt | 2
OCc1cccc(-c2csc(C(O)c3ccccc3)n2)c1 (stereo unspecified) | nt | -4 | -1 | 0 | 0 | 41*
O=C(N/N=C/c1ccc2c(c1)OCO2)c1ccc2c(c1)OCO2 | 58 | 1 | 25 | 0 | 2 | 36
COc1ccc2c(c1)C1=NN(/C(C)=C/C(C)=O)C(c3ccc(F)cc3)C1CC2 (stereo unspecified) | 9 | 8 | nt | 0 | 0 | nt
N#C/C(=C\c1ccc(N2CCOCC2)cc1)c1ccccc1 | 143* | nt | 33* | nt | 1 | 27
CC(=NNC(=O)c1cccs1)c1ccc2c(c1)OCCO2 | 105* | 2 | ? | 1 | 5 | 47*
COc1ccc2nc(NC(=O)Nc3cccc4ccccc34)sc2c1 | 79 | 4 | 7 | nt | 2 | nt
Cc1ccc(C)c(-n2c(SCC(=O)N3CCC(C(=O)O)CC3)nnc2-c2cccc(Cl)c2)c1 | 5 | 1 | -1 | 44* | 0 | nt
COc1ccccc1OCCNC(=O)c1ccc2c(c1)OCCO2 | 59 | 4 | 52* | 0 | 2 | 8
O=C(Nc1ccc(Cl)cc1)N[C@H]1CC[C@H](CCn2cc(Cc3ccccc3)nn2)O[C@@H]1CO | nt | 1 | nt | 0 | nt | 11
C[C@@H]1CN([C@@H](C)CO)C(=O)c2cccc(NC(=O)c3ccncc3)c2O[C@H]1CN(C)S(=O)(=O)c1ccc(Cl)cc1 | nt | -2 | nt | 0 | nt | -1
COc1ccc(/C=C/c2ccc3c(Br)ccc(O)c3n2)cc1 | ? | 3 | 11 | 0 | -2 | ?
O=C(/C=C\Nc1ccc2c(c1)OCO2)c1ccc(Cl)s1 | 54 | -1 | 1 | 43* | 2 | 52*
COc1ccc(NC(=O)N2CC[C@@H]3[C@H]2c2cc(-c4cccc(C(=O)N(C)C)c4)ccc2N(C)[C@H]3CO)cc1 | nt | -1 | nt | 0 | nt | 2
COc1ccccc1/C=C/C(=O)OCCCN(C)C | -11 | -1 | ? | 44* | 5 | nt
Cc1ccc(C(=O)OCC(=O)N2CCc3ccccc32)cc1 | 108* | nt | 23 | nt | 4 | ?
COc1ccc(CCn2c(N)c(S(=O)(=O)c3cccs3)c3nc4ccccc4nc32)cc1OC | 4 | -22 | 2 | 0 | 4 | -6
CC(=O)CSc1nnc(C(F)(F)F)n1C | nt | 33* | -2 | 0 | -4 | nt
Cc1ccc(S(=O)(=O)NCC[C@@H]2CC[C@H](NS(=O)(=O)c3ccccc3Cl)[C@H](CO)O2)cc1 | nt | -1 | nt | 0 | nt | 9
CCc1ccc(NC(=O)Nc2ccc3c(c2)CCC3)cc1 | 51 | -1 | 10 | 0 | 4 | 53*
Cc1cc(C)c2c(N)c(C(=O)Nc3nccs3)sc2n1 | nt | nt | 39* | nt | 4 | -76
COc1ccc(NC(=O)COC(=O)c2cccc(S(=O)(=O)N(C)C)c2)cc1 | -15 | -1 | -2 | 43* | -4 | 10
CCOc1cnc(-c2ccc(OC)cc2)o1 | 92* | nt | nt | nt | 7 | nt
SMILES | MITF act | MLL AF4-AF9 inh | Wnt bcat act | FGF22 binding | SMARCA2 activ | esBAF inh
Cc1nonc1CN(C)C(=O)c1ccc(OC2CCN(C(=O)c3cccnc3)CC2)cc1 | -10 | -7 | -4 | 44* | -2 | 1
CCCC/C(O)=C1\C(=O)CC(C)(C)CC1=Nc1ccc(N)cc1 | 9 | 0 | 0 | 43* | 1 | nt
Cc1cc(NC(=O)CN2C(=O)NC(CC(C)C)C2=O)ccc1Br (stereo unspecified) | 36 | 0 | 0 | 0 | 7 | -1
Nc1ccccc1SCC(=O)Nc1nccs1 | -1 | -1 | 1 | 0 | 5 | nt
CN(C)/C=N/c1nc(-c2ccc3c(c2)OCO3)cs1 | 76 | 2 | 71* | 43 | 4 | 22
Cc1ccc(Cc2cnc(N3C(=N)SC(c4ccccc4)C3=O)s2)cc1 (stereo unspecified) | 6 | nt | 2 | nt | -2 | 53*
CNc1cccc(-c2ccccc2C(C)=O)n1 | nt | 0 | -3 | 0 | 2 | 2
O=C(Nc1nc2c(s1)CCc1ccccc1-2)c1ccco1 | nt | nt | nt | nt | 3 | 62*
C[C@H]1CN([C@@H](C)CO)C(=O)c2c(c3ccccc3n2C)-c2ccccc2CO[C@H]1CN(C)Cc1ccc2c(c1)OCCN2C | nt | 44* | nt | -1 | nt | nt
C[C@@H]1CN([C@@H](C)CO)C(=O)Cc2cc(NC(=O)C3CC3)ccc2O[C@@H]1CN(C)Cc1ccncc1 | nt | -2 | nt | 0 | nt | 0
CCn1c(Cc2ccccc2)nnc1SCC(=O)NC(C)(C)C | 3 | 8 | 0 | 0 | nt | nt
C[C@H](CO)N1C[C@H](C)[C@@H](CN(C)C(=O)c2cccnc2)Oc2ncc(C3=CCCCC3)cc2C1=O | nt | -8 | nt | 0 | nt | -7
CN(C)c1ccc(CN(CC2CCCO2)C(=O)c2cc3ccccc3o2)cc1 (stereo unspecified) | 6 | 26* | -2 | 0 | -2 | -2
CN(C)C(=O)c1ccc(-c2ccc([C@H]3[C@@H](C#N)N(C(=O)C4CCCC4)[C@H]3CO)cc2)cc1 | nt | 7 | nt | 0 | nt | -2
Cc1ccc2[nH]cc(C(=O)NCc3cccs3)c(=O)c2c1 | -5 | -3 | -2 | 0 | 4 | 10
CN1C(=O)c2cc(NC(=O)c3ccccc3)ccc2OC[C@@H]2O[C@H](CC(=O)NC3CCCC3)CC[C@H]21 | nt | -2 | nt | 0 | nt | 0
Cc1ccc(C(=O)Nc2scc(-c3ccccc3)c2C(=O)O)cc1 | nt | -1 | 0 | 0 | 1 | nt
Cc1nc(NC(=O)c2ccccc2)sc1Cc1ccc2c(c1)OCO2 | 25 | 3 | nt | 0 | 2 | 53*
CC1CCCCN1CC(=O)Nc1ccc(Oc2ccccc2)cc1 (stereo unspecified) | 0 | nt | nt | nt | -2 | 4
O=C(NCc1ccco1)c1ccc(F)c(S(=O)(=O)N2CCCCC2)c1 | 0 | 2 | 0 | 43* | 2 | nt
COc1cccc(C(=O)O/N=C(\N)c2ccncc2)c1 | 53 | -7 | 0 | 0 | 7.8* | 37
O=C(Cc1ccc(NC2=NC3CS(=O)(=O)CC3S2)cc1)NCCc1ccccc1 (stereo unspecified) | nt | 2 | -5 | 0 | -3 | -7
CCCOc1ccc(C(CC(=O)O)NC(=O)c2sc3ccccc3c2Cl)cc1 (stereo unspecified) | 1 | -2 | -1 | 43* | -3 | nt
C/C=C/c1ccc([C@H]2[C@H]3CN(C(=O)Nc4cc(F)ccc4F)CCCCN3[C@H]2CO)cc1 | nt | 7 | nt | 0 | nt | 3
Cc1ccc(S(=O)(=O)Nc2ccc3c(c2)C(=O)N([C@H](C)CO)C[C@H](C)[C@H](CN(C)S(=O)(=O)c2ccccc2)OCCCC[C@H](C)O3)cc1 | nt | -1 | nt | nt | nt | 8
